The source of these data is PubChem BioAssay (EPA / NIEHS).

Test [1] deals with human Constitutive Androstane Receptor (CAR), NR1I3 (gene 9970) (UniProt Q14994). Put plainly: NVS_NR_hCAR_Antagonist: NovaScreen (NVS) Nuclear Receptor Binding Assay for human Constitutive Androstane Receptor Antagonism (CAR) (AID 2283344). In short, it runs like this: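 Cell-free TR-FRET binding read 1 h after dosing, antagonist mode; loss of signal versus DMSO baseline. Primary screen in duplicate at a single 25 uM; actives retested in concentration series.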
Sequence of human Constitutive Androstane Receptor (CAR), NR1I3 (gene 9970) (Q14994 whole entry, looked up): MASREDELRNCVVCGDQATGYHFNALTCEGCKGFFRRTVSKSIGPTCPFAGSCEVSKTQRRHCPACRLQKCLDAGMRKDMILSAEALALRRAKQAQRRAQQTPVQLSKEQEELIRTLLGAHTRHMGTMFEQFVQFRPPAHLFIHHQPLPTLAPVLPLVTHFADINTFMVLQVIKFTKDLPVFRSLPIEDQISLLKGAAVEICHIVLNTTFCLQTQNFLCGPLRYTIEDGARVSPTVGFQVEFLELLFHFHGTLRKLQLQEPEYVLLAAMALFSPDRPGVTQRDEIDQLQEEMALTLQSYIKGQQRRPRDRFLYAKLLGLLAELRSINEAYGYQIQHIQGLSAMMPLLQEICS

The target of test [2] is chimpanzee Androgen Receptor (AR), AR (gene 747460) (UniProt O97775). Put plainly: NVS_NR_cAR: NovaScreen (NVS) Nuclear Receptor Binding Assay for chimpanzee Androgen Receptor (AR) (AID 2283346).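 Also: radioligand displacement from AR measured by scintillation counting in a cell-free assay; a loss of bound radioligand signal versus DMSO counts as binding.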 The essentials: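 Cell-free competition binding with insect-cell (Sf9/Sf21) extracted chimpanzee AR; scintillation signal from lysate at 72 h. Screened in duplicate at 25 uM, then concentration-response for actives; fitting relative to DMSO.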
Sequence of chimpanzee Androgen Receptor (AR), AR (gene 747460) (O97775 whole entry, looked up): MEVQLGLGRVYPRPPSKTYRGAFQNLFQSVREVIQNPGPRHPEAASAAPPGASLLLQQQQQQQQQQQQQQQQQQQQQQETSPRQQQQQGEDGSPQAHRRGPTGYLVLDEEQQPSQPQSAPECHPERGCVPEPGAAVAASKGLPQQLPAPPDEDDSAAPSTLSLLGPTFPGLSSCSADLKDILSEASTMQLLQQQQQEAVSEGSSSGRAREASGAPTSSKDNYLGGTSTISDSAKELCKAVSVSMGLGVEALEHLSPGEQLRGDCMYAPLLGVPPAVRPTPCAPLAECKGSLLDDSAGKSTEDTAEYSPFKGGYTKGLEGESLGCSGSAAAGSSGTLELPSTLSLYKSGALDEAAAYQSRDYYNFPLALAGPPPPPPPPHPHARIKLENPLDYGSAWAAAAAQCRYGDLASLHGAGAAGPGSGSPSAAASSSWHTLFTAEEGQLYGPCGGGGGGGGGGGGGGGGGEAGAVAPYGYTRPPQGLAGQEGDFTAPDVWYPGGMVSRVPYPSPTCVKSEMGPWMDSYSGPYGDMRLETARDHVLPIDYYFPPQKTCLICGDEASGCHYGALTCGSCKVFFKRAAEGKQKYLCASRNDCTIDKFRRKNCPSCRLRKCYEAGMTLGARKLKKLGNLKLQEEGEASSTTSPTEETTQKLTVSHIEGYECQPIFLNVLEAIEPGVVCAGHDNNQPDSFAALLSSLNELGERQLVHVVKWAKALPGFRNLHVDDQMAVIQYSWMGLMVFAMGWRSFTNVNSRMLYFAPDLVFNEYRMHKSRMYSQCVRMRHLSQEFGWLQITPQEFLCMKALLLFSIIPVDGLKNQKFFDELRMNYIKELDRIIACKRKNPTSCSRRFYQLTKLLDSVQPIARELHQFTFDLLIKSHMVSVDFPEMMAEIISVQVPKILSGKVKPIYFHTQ

In test [3] the target is Estrogen receptor (Homo sapiens) (UniProt P03372). Briefly: OT_ER_ERaERa_1440: Odyssey Thera (OT) 24-hour HEK293T Protein-Complementation Assay for Estrogen Receptor-alpha/-alpha Homodimer (AID 2283349).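 Also: hits raise fluorescence above DMSO for agonists and antagonists alike.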 In short, it runs like this: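 Protein-fragment complementation between two human ERα ligand-binding domains (aa 310-547) in stably transfected HEK293T cells was monitored after 24 h treatment, using fluorescence intensity relative to vehicle controls.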
Sequence of Estrogen receptor (Homo sapiens) (P03372 whole entry, looked up, the tested form may be a part): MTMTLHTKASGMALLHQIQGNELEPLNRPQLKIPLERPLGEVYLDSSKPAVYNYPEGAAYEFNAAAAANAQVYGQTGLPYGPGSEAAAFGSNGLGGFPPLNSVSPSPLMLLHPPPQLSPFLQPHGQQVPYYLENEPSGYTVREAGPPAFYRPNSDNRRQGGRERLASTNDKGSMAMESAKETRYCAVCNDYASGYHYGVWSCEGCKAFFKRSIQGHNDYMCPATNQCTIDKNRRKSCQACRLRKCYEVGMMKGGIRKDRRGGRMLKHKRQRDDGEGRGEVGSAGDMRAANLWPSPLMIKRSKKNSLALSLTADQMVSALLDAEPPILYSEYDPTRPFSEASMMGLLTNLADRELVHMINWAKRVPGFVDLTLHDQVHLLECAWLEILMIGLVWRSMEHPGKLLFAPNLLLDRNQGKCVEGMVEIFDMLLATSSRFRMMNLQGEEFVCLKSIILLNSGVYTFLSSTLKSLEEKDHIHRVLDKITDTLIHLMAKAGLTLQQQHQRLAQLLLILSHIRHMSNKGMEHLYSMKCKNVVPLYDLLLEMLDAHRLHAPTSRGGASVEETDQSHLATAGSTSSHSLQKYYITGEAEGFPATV

The target is the same in test [4]. Briefly: OT_ER_ERaERa_0480: Odyssey Thera (OT) 8-hour HEK293T Protein-Complementation Assay for Estrogen Receptor-alpha/-alpha Homodimer (AID 2283351).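 Also: rise in fluorescence from reassembled reporter fragments on ERα LBD homodimer in nucleus or whole cell.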 The essentials: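 The readout is complementation of fragments fused to the human ER alpha ligand-binding domain (aa 310-547), stably expressed in HEK293T cells. After 8 h of exposure, the increase in nuclear/cytoplasmic fluorescence was measured by laser scanning cytometry and fitted relative to DMSO.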

Test [5] has as its target T1, Estrogen receptor (Homo sapiens) + Estrogen receptor beta (Homo sapiens) (UniProt P03372+Q92731). Put plainly: OT_ER_ERaERb_1440: Odyssey Thera (OT) 24-hour HEK293T Protein-Complementation Assay for Estrogen Receptor-alpha/-beta Homodimer (AID 2283356).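 Also: heteromer of ER alpha and ER beta binding domains; hits raise reporter fluorescence and both agonists and antagonists give an increase.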 The essentials:
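HEK293T cells stably expressing a PCA pair of ERα LBD (aa 310-547) and ERβ LBD (aa 263-489) were dosed for 24 h. Fluorescence intensity increase versus DMSO vehicle was fitted as gain-of-signal.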

Test [6] addresses T1, Estrogen receptor (Homo sapiens) + Estrogen receptor beta (Homo sapiens). Briefly: OT_ER_ERaERb_0480: Odyssey Thera (OT) 8-hour HEK293T Protein-Complementation Assay for Estrogen Receptor-alpha/-beta Heterodimer (AID 2283352). In short, it runs like this:
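HEK293T cells expressing ER-alpha/ER-beta LBD fusions to complementary reporter fragments were dosed with compound for 8 hours. Heterodimer formation was read as increased nuclear (agonist) or nuclear plus cytoplasmic (antagonist) mean fluorescence intensity versus DMSO vehicle.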

In test [7] the target is Bile acid receptor (Homo sapiens) (UniProt Q96RI1). Put plainly: NVS_NR_hFXR_Antagonist: NovaScreen (NVS) Nuclear Receptor Binding Assay for human Farnesoid X Receptor Antagonism (FXR) (AID 2283350). In short, it runs like this: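 Cell-free TR-FRET ligand-binding read-out on human FXR (NR1H4) in antagonist mode, measured 1 h after dosing. Primary screen in duplicate at 25 uM, actives retested in concentration series; signal loss scored versus DMSO.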
Sequence of Bile acid receptor (Homo sapiens) (Q96RI1 whole entry, looked up): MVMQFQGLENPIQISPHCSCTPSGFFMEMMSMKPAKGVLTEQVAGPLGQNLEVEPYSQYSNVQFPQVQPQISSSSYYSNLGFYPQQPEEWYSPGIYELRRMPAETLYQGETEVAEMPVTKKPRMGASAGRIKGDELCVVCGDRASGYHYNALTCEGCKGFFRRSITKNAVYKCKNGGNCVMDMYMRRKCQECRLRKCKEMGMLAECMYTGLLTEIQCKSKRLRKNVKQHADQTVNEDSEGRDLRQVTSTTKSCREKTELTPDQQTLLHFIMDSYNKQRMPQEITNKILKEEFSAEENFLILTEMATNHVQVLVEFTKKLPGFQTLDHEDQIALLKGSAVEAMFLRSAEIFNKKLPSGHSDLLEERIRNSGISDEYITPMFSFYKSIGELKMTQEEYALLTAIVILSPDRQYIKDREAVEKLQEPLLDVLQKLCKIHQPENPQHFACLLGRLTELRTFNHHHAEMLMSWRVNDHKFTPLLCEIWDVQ

Records with an inconclusive call do not appear. Active and inactive are the calls of the source. The calls were made as follows: active = hit-call score of the fitted dose curve at least 0.9, where 1 is the maximum; inconclusive = response in the unintended direction; inactive = score below 0.9.

T1 sequence (P03372 whole entry, looked up, the tested form may be a part): as the sequence (P03372 whole entry, looked up, the tested form may be a part) above
T1 sequence (Q92731 whole entry, looked up, the tested form may be a part): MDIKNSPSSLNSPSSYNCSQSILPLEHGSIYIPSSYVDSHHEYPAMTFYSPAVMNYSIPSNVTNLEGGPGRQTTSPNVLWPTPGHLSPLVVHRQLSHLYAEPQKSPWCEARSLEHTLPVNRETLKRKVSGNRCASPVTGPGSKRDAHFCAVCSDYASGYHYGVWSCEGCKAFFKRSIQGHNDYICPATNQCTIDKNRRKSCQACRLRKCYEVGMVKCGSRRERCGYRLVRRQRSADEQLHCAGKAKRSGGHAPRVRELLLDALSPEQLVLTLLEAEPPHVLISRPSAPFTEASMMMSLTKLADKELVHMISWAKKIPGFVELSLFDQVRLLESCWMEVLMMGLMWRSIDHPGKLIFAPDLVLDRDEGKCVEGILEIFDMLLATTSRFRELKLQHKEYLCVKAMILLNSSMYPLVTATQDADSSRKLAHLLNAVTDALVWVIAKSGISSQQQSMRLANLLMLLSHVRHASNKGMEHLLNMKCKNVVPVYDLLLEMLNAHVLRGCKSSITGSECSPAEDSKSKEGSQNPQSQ

As a reminder, the AC50 is the concentration giving half of the maximal activity seen. Regarding `C=C(C)CN(CC)c1c([N+](=O)[O-])cc(C(F)(F)F)cc1[N+](=O)[O-]`, the call in test [1], in test [2], in test [3] and in test [4] was inactive. For the same molecule, in test [5], the AC50 was 79.2 µM (active).
In the case of `COC(=O)NC(=S)Nc1ccccc1NC(=S)NC(=O)OC`, the molecule was called inactive in test [3], in test [4], in test [6] and in test [5].
`CC(C)C1(C)N=C(c2ncccc2C(=O)O)NC1=O` (centres undefined): the result in test [1], in test [3], in test [7] and in test [4] was inactive.
For the molecule `Cc1ccc(N=CN(C)C=Nc2ccc(C)cc2C)c(C)c1`, the outcome in test [3], in test [4] and in test [5] was inactive.
For the molecule `COc1cc(Cl)c(OC)cc1Cl`, the molecule was called inactive in test [3], in test [4] and in test [5].
